EWS-Fli inh = EWS/Fli-driven NR0B1 reporter inhibitors, primary screen, A673 cells, NR0B1 luciferase, luminescence, MLPCN library | viability-normalised | inhibition, % at 12.6 µM | 350,000 tested, 0.67% active | AID 651661, 2012;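 active = mean inhibition of at least 50% after viability correction, with every replicate also passing that limit; inconclusive = mean reaches 50% but only one of two replicates passes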;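 note: firefly luciferase signal divided by Alamar Blue viability fluorescence both relative to DMSO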
EBV LMP1 NFkB = EBV LMP1-driven NF-kappaB luciferase reporter inhibitors, primary screen, cell-based, luminescence, single point. LMP1-induced NF-kappaB luciferase reporter cells. inhibition, % at 12.5 µM. 350,000 tested, 0.69% active. AID 504558, 2011; in the data active = inhibition above about 41%; inconclusive = no clear call, values can overlap the other calls
LGR2 inh = inhibitors of bursicon-induced LGR2 CRE-luciferase signal, primary screen, cell-based, HEK293, CRE-luciferase reporter, bursicon stimulation; Drosophila bursicon receptor LGR2 (rickets); bursicon-stimulated, 4 h; inhibition, % at 9.99 µM; 380,000 tested, 0.35% active; AID 720647, 2013;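 active = drop in luminescence signal, shown as inhibition above about 50% in the replicate tests, limit read from the data, passing the limit was not always enough; inconclusive = probably only some replicates passing the limit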;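 note: agonist challenge used bursicon conditioned medium at about half maximal strength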
PAX8 inh HTS = inhibitors of PAX8-driven TPO luciferase reporter, primary screen, RMG-I cells, single concentration | inhibition, % at 12.6 µM | AID 652154, 2013 | 360,000 tested, 1.2% active | SteadyGlo, 24 h;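 active = mean replicate inhibition at least 60% with every replicate also reaching 60%; inconclusive = only one of the two criteria is met; inactive = mean below 60% and not all replicates reaching 60%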;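 note: luciferase light reporting Pax8 driven TPO promoter activity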
TWEAK Fn14 block = inhibitors of TWEAK-Fn14 signaling, primary screen, luciferase reporter cells, uHTS; TWEAK-stimulated Fn14 reporter cells, luciferase luminescence, 8 h; inhibition, % at 10 µM; 360,000 tested, 2% active; AID 1159606, 2016; in the data active = inhibition above about 50%
TROY NFkB inh = inhibitors of TROY-driven NF-kB signaling, primary screen, Q293 LMP1-TROYcd cells, NF-kB luciferase, uHTS; Q293 LMP1-TROYcd NF-kB luciferase reporter, 4 h; inhibition, % at 10 µM; 360,000 tested, 0.98% active; AID 1347056, 2019;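 active = compounds whose plate-normalised and pattern-corrected inhibition of the luciferase reporter signal at the single screening dose is 50% or more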
A number is an active result; 0 = inactive; ? = inconclusive; - = not tested or not shown. Hits are enriched below; roughly 3.2% of the tested compounds scored in any of these assays.

SMILES	EWS-Fli inh	EBV LMP1 NFkB	LGR2 inh	PAX8 inh HTS	TWEAK Fn14 block	TROY NFkB inh
Cc1c(C(=O)NCc2ccc(Cl)c(Cl)c2)sc(=O)n1Cc1ccc(S(=O)(=O)N(C)C)cc1	0	-	0	0	67	0
COC(=O)c1ccc(CCc2cc(O)ccc2O)cc1	-	0	-	-	87	0
O=C(NCC(c1cccnc1)N1CCN(c2ccccc2F)CC1)C1CCCCC1 (stereo not drawn)	-	0	-	-	85	-
C[C@@H]1CN([C@@H](C)CO)C(=O)Cc2cc(NC(=O)CCCCCC(=O)Nc3ccccc3N)ccc2O[C@@H]1CN(C)Cc1ccc(-c2ccccc2)cc1	0	-	-	0	-	-
C/C=C/c1ccc([C@H]2[C@H](CO)N3CCCCN(S(=O)(=O)c4cccc(C)c4)C[C@@H]23)cc1	0	-	0	0	-	-
NC(=O)Cn1c(=O)n(CCC(=O)NCCSCc2ccccc2)c(=O)c2ccccc21	0	0	0	0	0	71
O=C(NN=C(c1ccccc1)c1ccccn1)c1ccccc1	0	0	-	77.1	0	0
O=C(CNC(=O)/C(=C\c1ccc(F)cc1)NC(=O)c1ccccc1)OCc1ccccc1	-	0	-	-	0	0
COC(=O)C[C@H]1C[C@@H]2c3cc(N(C)C)ccc3O[C@@H]2[C@@H](CO)O1	0	-	0	0	-	-
C(/C=C/c1ccccc1)=N/N1CCN(c2ccccc2)CC1	-	0	-	-	0	0
CC(C)Cc1cc(C(=O)Nc2ccc(Br)cc2)no1	0	0	0	0	0	0
COC(=O)C[C@@H]1CC[C@@H]2[C@@H](COc3ccc(NC(=O)Nc4c(C)noc4C)cc3C(=O)N2C)O1	0	-	0	0	-	-
CN(c1ccccc1)S(=O)(=O)c1ccc(NC(=O)c2ccc(-c3ccccc3)cc2)cc1	0	0	0	-	54	0
CC=Cc1ccc2n(c1=O)C[C@H]1[C@H](CO)[C@@H](C(=O)NCC)[C@@H]2N1CC1CCOCC1 (mixture of isomers)	0	-	0	0	-	-
Cc1ccc(S(=O)(=O)N2C[C@H](O)COC[C@H]3O[C@@H](CC(=O)NCc4ccc(Cl)c(Cl)c4)CC[C@@H]32)cc1	0	-	0	75	-	-
COc1ccc(NC(=O)C2=Cc3cccc(OC)c3OC2)cc1	0	0	0	0	0	0
COc1ccc(C(=O)N/C(=C\c2ccc3c(c2)OCO3)C(=O)N2CCOCC2)cc1	0	49.0	0	0	0	0
O=[N+]([O-])c1cc2c(ccc3occc32)o1	0	-	0	107	-	-
COc1cc(C(=O)NC2CCN(C)CC2)ccc1Nc1ncc2c(n1)N(CCc1ccccc1)CCC(=O)N2C	54	0	0	0	0	0
Cc1c(N=C/C=C2\N(C)c3ccccc3C2(C)C)c(=O)n(-c2ccccc2)n1C	0	0	0	-	0	0
Nn1c(-c2cccs2)nc2sc3c(c2c1=O)CCCC3	-	0	0	-	0	0
O=C(NCC[C@@H]1CC[C@H](NC(=O)c2ccc3c(c2)OCO3)[C@@H](CO)O1)Nc1ccc(Cl)cc1	0	-	0	0	-	-
CCOC(=O)N1CCN(c2ncnc3c2cnn3-c2ccc(OC)cc2)CC1	-	0	-	-	0	-
Cc1onc(C(=O)N2CCC(Cc3ccccc3)CC2)c1[N+](=O)[O-]	59	0	0	?	0	0
COc1ccc(C(=O)Nc2cc(C)nn2-c2nc3ccccc3[nH]2)c(OC)c1	0	0	0	0	0	0
SMILES	EWS-Fli inh	EBV LMP1 NFkB	LGR2 inh	PAX8 inh HTS	TWEAK Fn14 block	TROY NFkB inh
COc1ccc2c3c(n(C)c2c1)[C@H](CO)N(CC1CC1)CC31CCN(C(=O)c2ccc3c(c2)OCO3)CC1	0	-	0	-	-	-
CC(C)(C)n1ncc2c(=O)n(CC(=O)OCc3ccccc3)cnc21	-	0	93	-	99	87
CCCNC(=O)C[C@@H]1CC[C@@H]2[C@H](COc3ccc(NC(=O)c4cccc(Cl)c4)cc3C(=O)N2C)O1	0	-	0	0	-	-
CCc1ccccc1NC(=O)CN(C)C(=O)Cn1ncc(Cl)c(Cl)c1=O	63	71	-	68	93	0
CNS(=O)(=O)c1cccc(C(=O)OCc2cc(=O)oc3c(C)c(O)ccc23)c1	0	0	0	0	0	51
Cc1ccccc1-c1nc2sc3c(c2c(=O)n1N)CCCC3	-	0	-	-	71	77
CCN1C(=O)S/C(=C/c2ccsc2)C1=O	-	0	-	0	0	0
C[C@H](CO)N1C[C@H](C)[C@H](CN(C)S(=O)(=O)c2ccc(Cl)cc2)Oc2c(NC(=O)NC3CCCCC3)cccc2C1=O	0	-	-	92	-	-
C[C@H](O)C#Cc1ccc2c(c1)O[C@H](CN(C)Cc1ccc(-c3ccccc3)cc1)[C@@H](C)CN([C@H](C)CO)S2(=O)=O	0	-	0	80	-	-
CSc1nc2nccc(/C=C\c3ccccc3)n2n1	-	0	-	63.4	0	0
CCCNC(=O)C[C@H]1CC[C@@H]2[C@@H](COc3ccc(NC(=O)Nc4c(C)noc4C)cc3C(=O)N2C)O1	0	-	0	0	-	-
CCc1cc2c(COC(=O)c3cccc(S(C)(=O)=O)c3)cc(=O)oc2cc1O	0	0	0	0	56	0
COc1ccc(CNC(=O)c2cccc3c(-c4cccc(C(N)=O)c4)coc23)cc1OC	0	-	0	0	91	63
O=C(C1CCN(c2ncnc3c2nc2n3CCCCC2)CC1)N1CCN(c2ccccc2F)CC1	0	0	0	0	0	0
C[C@H](CO)N1C[C@H](C)[C@H](CN(C)Cc2ccc(C(F)(F)F)cc2)Oc2ccc(NC(=O)CCCCCC(=O)Nc3ccccc3N)cc2C1=O	0	-	0	?	-	-
CO[C@@H]1CN(C)C(=O)c2ccc(NS(=O)(=O)c3ccccc3)cc2OC[C@@H](C)N(C(=O)NC(C)C)C[C@H]1C	0	-	0	-	-	-
O=C1CCC(C(=O)N2CCCCCC2)CN1CCc1ccc(Cl)cc1 (stereo not drawn)	-	69	0	0	0	0
Fc1ccc(CNC(=S)Nc2cccc(C(F)(F)F)c2)cc1	-	0	0	0	0	0
CCN(CC)C(=O)c1ccc(-c2cccs2)s1	0	0	-	0	0	0
C[C@@H]1CCCCO[C@H](CN(C)C)[C@H](C)CN([C@H](C)CO)C(=O)c2cc(NS(=O)(=O)c3ccccc3)ccc2O1	0	-	0	0	-	-
NC(=O)[C@H]1CC2(CC(c3cccc(NC(=O)CC(c4ccccc4)c4ccccc4)c3)=NO2)CN1C(=O)C(c1ccccc1)c1ccccc1 (stereo partly drawn)	0	0	0	68.9	0	0
CCCN1[C@@H]2Cn3c(ccc(-c4ccc(OC)cc4)c3=O)[C@H]1[C@@H](C(=O)NCC)[C@@H]2CO	0	-	0	-	-	-
O=C(CSc1nc2ccccc2o1)Nc1nccs1	0	0	0	0	0	0
CO[C@H]1CN(C)C(=O)c2cc(NS(=O)(=O)c3cccc(C)c3)ccc2OC[C@@H](C)NC[C@@H]1C	0	-	0	-	-	-
COc1ccccc1Cc1c(C(C)(C)C)nc2c3ccccc3ccn12	0	-	0	65	0	0

Screening results (PubChem)
